Source: PubChem BioAssay AID1159580 (chemical genetic matrix, 2015)
Where a name gives a salt, the structure may show the parent alone. Screen size: about 5,500 compounds; about 2,000 (36%) were called active. Another 18% or so got no clear call; they are omitted. Cut-off read from the data, not from the text of the source: active = normalized growth mostly below about 0.91 (no sharp cut-off); inconclusive = no clear call, values can overlap the other calls; inactive = mostly above about 0.92. The list shows a part of the results. Where a SMILES comes first, the peptide text is derived from it. The star is where a group is joined. Tfa = O=C(C(F)(F)F)*

Assay: chemical genetic growth profiling, strain panel (AID 1159580);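 note: tested at 20 µM; growth read once vehicle control cultures reached saturation at 30 °C; 1 = growth at the plate median or of vehicle wells; lower values mean less growth of the strain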
Details: S. cerevisiae deletion strains, growth OD
[1] = locus YAL021C, strain ccr4, active compounds read low
[2] = locus YAL026C, strain drs2, active compounds read low
[3] = locus YAL030W, strain snc1, active compounds read low
[4] = locus YBL061C, strain skt5, active compounds read low
[5] = locus YBR009C, strain hhf1, active compounds read low
[6] = locus YBR023C, strain chs3, active compounds read low
[7] = locus YBR171W, strain sec66, active compounds read low
[8] = locus YBR231C, strain swc5, active compounds read low
[9] = locus YBR279W, strain paf1, active compounds read low
[10] = locus YCL011C, strain gbp2, active compounds read low
[11] = locus YCL016C, strain dcc1, active compounds read low
[12] = locus YCL069W, strain vba3, active compounds read low
[13] = locus YCR088W, strain abp1, active compounds read low
[14] = locus YDL005C, strain med2, active compounds read low
[15] = locus YDL040C, strain nat1, active compounds read low
[16] = locus YDR001C, strain nth1, active compounds read low
[17] = locus YDR069C, strain doa4, active compounds read low
[18] = locus YDR137W, strain rgp1, active compounds read low
[19] = locus YDR159W, strain sac3, active compounds read low
[20] = locus YDR297W, strain sur2, active compounds read low
[21] = locus YDR334W, strain swr1, active compounds read low
[22] = locus YDR335W, strain msn5, active compounds read low
[23] = locus YDR392W, strain spt3, active compounds read low
[24] = locus YEL003W, strain gim4, active compounds read low
[25] = locus YEL037C, strain rad23, active compounds read low
[26] = locus YEL061C, strain CIN8 (second series), active compounds read low
[27] = locus YER015W, strain faa2, active compounds read low
[28] = locus YER016W, strain bim1, active compounds read low
[29] = locus YER111C, strain swi4, active compounds read low
[30] = locus YER155C, strain BEM2 (second series), active compounds read low
[31] = locus YFR010W, strain ubp6, active compounds read low
[32] = locus YGL167C, strain pmr1, active compounds read low
[33] = locus YGL173C, strain kem1, active compounds read low
[34] = locus YGL227W, strain vid30, active compounds read low
[35] = locus YGL240W, strain doc1, active compounds read low
[36] = locus YGL253W, strain hxk2, active compounds read low
[37] = locus YHR013C, strain ard1, active compounds read low
[38] = locus YHR027C, strain rpn1, active compounds read low
[39] = locus YHR142W, strain chs7, active compounds read low
[40] = locus YJL092W, strain hpr5, active compounds read low
[41] = locus YJL095W, strain BCK1 (second series), active compounds read low
[42] = locus YJL115W, strain asf1, active compounds read low
[43] = locus YJL129C, strain trk1, active compounds read low
[44] = locus YJL154C, strain vps35, active compounds read low
[45] = locus YJL164C, strain tpk1, active compounds read low
[46] = locus YJL166W, strain qcr8, active compounds read low
[47] = locus YKL160W, strain elf1, active compounds read low
[48] = locus YKR026C, strain gcn3, active compounds read low
[49] = locus YKR091W, strain srl3, active compounds read low
[50] = locus YLL001W, strain dnm1, active compounds read low
[51] = locus YLL026W, active compounds read low
[52] = locus YLL041C, strain sdh2, active compounds read low
[53] = locus YLR027C, strain aat2, active compounds read low
[54] = locus YLR221C, strain rsa3, active compounds read low
[55] = locus YLR258W, strain gsy2, active compounds read low
[56] = locus YLR262C, strain YPT6 (second series), active compounds read low
[57] = locus YLR320W, strain mms22, active compounds read low
[58] = locus YLR342W, strain FKS1, active compounds read low
[59] = locus YLR357W, strain rsc2, active compounds read low
[60] = locus YLR370C, strain arc18, active compounds read low
[61] = locus YLR384C, strain iki3, active compounds read low
[62] = locus YML120C, strain ndi1, active compounds read low
[63] = locus YMR058W, strain fet3, active compounds read low
[64] = locus YMR125W, strain sto1, active compounds read low
[65] = locus YMR129W, active compounds read low
[66] = locus YMR205C, strain PFK2, active compounds read low
[67] = locus YMR231W, strain pep5, active compounds read low
[68] = locus YNL071W, strain lat1, active compounds read low
[69] = locus YNL209W, strain ssb2, active compounds read low
[70] = locus YNL248C, strain rpa49, active compounds read low
[71] = locus YNL322C, strain KRE1 (second series), active compounds read low
[72] = locus YNR049C, strain mso1, active compounds read low
[73] = locus YOR001W, strain rrp6, active compounds read low
[74] = locus YOR070C, strain gyp1, active compounds read low
[75] = locus YOR080W, strain dia2, active compounds read low
[76] = locus YOR083W, strain WHI5, active compounds read low
[77] = locus YOR106W, strain vam3, active compounds read low
[78] = locus YOR265W, strain rbl2, active compounds read low
[79] = locus YOR270C, strain vph1, active compounds read low
[80] = locus YOR290C, strain snf2, active compounds read low
[81] = locus YPL051W, strain arl3, active compounds read low
[82] = locus YPL078C, strain atp4, active compounds read low
[83] = locus YPL106C, strain sse1, active compounds read low
[84] = locus YPL240C, strain hsp82, active compounds read low

Measured: normalized growth

O=C1C=C2C=C[C@@H]3C[C@@]2(O1)[C@H]1CCCCN31
inactive: [1] 1.02 | [2] 1.01 | [3] 0.993 | [4] 1.01 | [5] 0.938 | [6] 1.01 | [7] 0.99 | [8] 0.977 | [9] 1.01 | [10] 1.01 | [11] 1.04 | [12] 0.974 | [13] 0.985 | [14] 0.998 | [15] 0.997 | [16] 0.992 | [17] 0.996 | [18] 0.965 | [19] 0.93 | locus YDR195W, strain ref2 0.973 | [20] 0.994 | [21] 0.956 | [22] 1.01 | [23] 0.973 | [24] 0.95 | [25] 0.982 | [26] 0.976 | [27] 1.01 | [28] 1.03 | [29] 1 | [30] 0.986 | [31] 0.96 | [32] 0.978 | [33] 0.977 | [34] 0.985 | [35] 0.989 | [36] 1.01 | [37] 1.01 | [38] 0.979 | locus YHR030C, strain SLT2, active compounds read low 1.06 | locus YHR079C, strain IRE1, active compounds read low 1.05 | [39] 1.01 | [40] 0.993 | [41] 1 | locus YJL095W, strain BCK1, active compounds read low 1 | [42] 0.993 | [43] 1.01 | [44] 0.986 | [45] 0.969 | [46] 0.961 | locus YJL187C, strain SWE1, active compounds read low 0.984 | locus YJR066W, strain TOR1, active compounds read low 1 | [47] 1.05 | [48] 0.976 | [49] 0.992 | [50] 0.974 | [51] 0.996 | [52] 1 | [53] 1 | locus YLR113W, strain HOG1, active compounds read low 1.03 | [54] 0.966 | [55] 1.01 | [56] 0.927 | [57] 0.926 | [58] 1 | [59] 0.986 | [60] 1.01 | [61] 0.991 | [62] 0.956 | [63] 0.981 | [64] 1 | [65] 0.986 | [66] 0.997 | [67] 0.994 | [68] 0.98 | locus YNL183C, strain NPR1, active compounds read low 0.973 | [69] 1 | [70] 1.04 | [71] 1 | [72] 1.01 | [73] 0.94 | [74] 0.991 | [75] 0.994 | [76] 0.982 | [77] 1.01 | locus YOR231W, strain MKK1, active compounds read low 1.02 | [78] 0.989 | [79] 1 | [80] 1.05 | [81] 1.05 | [82] 1.04 | [83] 1.02 | [84] 0.994 | locus YPL256C, strain CLN2, active compounds read low 1.03

CC(C)C(NC(=O)C(Cc1ccc(O)cc1)NC(=O)C(NC(=O)C(F)(F)F)C(C)C)C(=O)O (stereo not drawn) (Tfa-Val-Tyr-Val-OH; configuration not given here)
inactive: [1] 0.997 | [2] 1 | [3] 0.985 | [4] 0.984 | [5] 1.02 | [6] 0.983 | [7] 0.976 | [8] 1 | [9] 0.996 | [10] 1 | [11] 0.98 | [12] 1 | [13] 0.988 | [14] 0.998 | [15] 0.976 | [16] 0.997 | [17] 0.984 | [18] 0.968 | [19] 0.979 | locus YDR195W, strain ref2 0.995 | [20] 0.985 | [21] 1.01 | [22] 0.994 | [23] 0.935 | [24] 0.996 | [25] 0.99 | [26] 1.01 | [27] 0.999 | [28] 0.976 | [29] 0.972 | [30] 0.983 | [31] 0.997 | [32] 0.985 | [33] 0.991 | [34] 0.988 | [35] 0.998 | [36] 0.982 | [37] 0.94 | [38] 0.988 | [39] 0.995 | [40] 0.995 | [41] 0.975 | [42] 0.986 | [43] 0.995 | [44] 0.98 | [45] 0.989 | [46] 1.02 | [47] 1 | [48] 0.989 | [49] 0.983 | [50] 1 | [51] 1 | [52] 1 | [53] 0.991 | [54] 1 | [55] 0.995 | [56] 0.969 | [57] 0.993 | [58] 0.996 | [59] 0.951 | [60] 0.992 | [61] 1 | [62] 0.98 | [63] 0.982 | [64] 0.978 | [65] 0.998 | [66] 0.998 | [67] 0.997 | [68] 0.987 | [69] 1 | [70] 0.963 | [71] 0.971 | [72] 1 | [73] 1 | [74] 0.995 | [75] 0.984 | [76] 0.94 | [77] 1 | [78] 0.998 | [79] 0.963 | [80] 0.985 | [81] 0.986 | [82] 0.987 | [83] 0.954 | [84] 0.981
